The values that follow come from publication PMC12136788.

Sequences and labels used below:
T1: UNK ZnF1-6 (called full-length) (human, UniProt Q9C0B0 30-357)
T1 sequence: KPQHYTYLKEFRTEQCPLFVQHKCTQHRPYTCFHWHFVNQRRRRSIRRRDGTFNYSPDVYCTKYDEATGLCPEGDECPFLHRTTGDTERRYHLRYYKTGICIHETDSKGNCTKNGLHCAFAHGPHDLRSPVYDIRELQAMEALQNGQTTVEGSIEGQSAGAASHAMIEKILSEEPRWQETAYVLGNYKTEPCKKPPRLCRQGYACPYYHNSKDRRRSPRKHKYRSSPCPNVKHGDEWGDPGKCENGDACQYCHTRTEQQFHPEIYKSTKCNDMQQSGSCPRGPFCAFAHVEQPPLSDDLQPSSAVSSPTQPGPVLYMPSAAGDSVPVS

B1: ENSG00000136451:be:win_3701|3pUTR|ENSG00000136451|bound_else_gene|NA|bound_elsewhere_windowed (ssRNA)
RNA: GGGAGUUCUACAGUCCGACGAUCUCUCUGGUGGGCUGGCAGUCAUAAUUCACAAUUCAGACAGCCCAGGCUUCCUCCACAGUGGUCCAAGGAGCAGUCCUCAGUGGGGGCAGGUGUGGGCCCUACCCCUAAGCUAGAAUGUGGCAACAGAGGAUUGAGCAUCA
B2: ENSG00000107863:be:win_451|CDS|ENSG00000107863|bound_else_gene|NA|bound_elsewhere_windowed (ssRNA)
RNA: GGGAGUUCUACAGUCCGACGAUCUUGGAACUUAGUGUUAUGCCAAAAGAUGAAGACAUUCUCCAAGUGCUACAGUUUACAAAGGAUGUCACAGCACUGGCAUAUUCUCAAGAUGCCUACCUGAAAGGCAACGAAGCUUAUAGCCAACAGAGGAUUGAGCAUCA
B3: chr9:96387934:96388035:-|3pUTR|ENSG00000165244|msi1|total|mutant (ssRNA)
RNA: GGGAGUUCUACAGUCCGACGAUCAAUAUUUUGUAAAUAUGGACUGCACAGUACAGGGCCGAAAACUACAUAUUGUGGGAAGCCCGAUUUUGCAAGUUUAAUGCAUUCAUUGGAAGCAGUUCUCACAGGAAGCACUUUCUGAAUCAACAGAGGAUUGAGCAUCA
B4: chr20:32237940:32238012:+|3pUTR|ENSG00000101346|msi1_unk|FALSE|overlapping (ssRNA)
RNA: GGGAGUUCUACAGUCCGACGAUCUUUCAAAGAUACAAAUAUUUACAUAGUUUUAAUCAUGUAAUAUAUACAAUUUAAUGUCCUAGUGUUUUACUUAAUAGUGUAUCAUGUUUUCCCUGUUGGUAUGUAGCCUGGAUAAAUGCUCAACAGAGGAUUGAGCAUCA
B5: chr17:3662948:3663056:-|3pUTR|ENSG00000213977|unk|total|mutant (ssRNA)
RNA: GGGAGUUCUACAGUCCGACGAUCAGUUUGAUACAAAAUGUUUUUAUCGUACUCUUUGGAGAUGCCCAUUCUACUUUUGAAUUCCGCUUUUACUAAUUCGCAUCUGGAAGCUCAGCAAGUGCACAAGCCUUACUUUGGUUACCGCAACAGAGGAUUGAGCAUCA
B6: chr5:76617584:76618642:-|CDS|ENSG00000164220|control|control|control (ssRNA)
RNA: GGGAGUUCUACAGUCCGACGAUCUGAUGGCUUAUAUUUUAUAUAUCUCAUAGCUUUGUGCCUGGGUAGUCUUAAUAGUUGCUUAGAUCCAUUCCUUUAUUUUCUCAUGUCAAAAACCAGAAAUCACUCCACUGCUUACCUUACCAACAGAGGAUUGAGCAUCA

Over roughly 5,800 sequences, “enrichment r” has its median near 0.68; the highest 2% begin near 11. What follows is part of a selection rich in the highest values, with near analogues and random picks from the rest.

The target of this test is T1, UNK ZnF1-6 (called full-length). As to the kind of experiment: nsRBNS (natural sequence RNA bind-n-seq); RBNS binding buffer (assumed for nsRBNS): 25 mM Tris pH 7.5, 150 mM KCl, 3 mM MgCl2, 0.01% Triton X-100, 500 ug/ml BSA, 20 U/ml SUPERase-In, 4 C; UNK is unkempt and MSI1 is Musashi-1; names of the RNAs are library labels; protein concentration not given here; high values mean tight binding.
The molecule B1 gave a binding signal of 0.776 enrichment R.
B2 yielded a binding signal of 0.399 enrichment R.
The figure for B3 is 0.299 enrichment R.
In turn, B4 came in with a binding signal of 4.06 enrichment R.
The same measure for B5: 0.437 enrichment R; for B6: 4.63 enrichment R.
